Source: PubChem BioAssay (NCATS)
Values joined by “and” are separate entries in the source; they are usually repeats but may differ in a detail not shown here. Equal entries are not always repeated. Results filed as inconclusive are left out. Active and inactive are the calls of the source. Unless noted, calls follow the shape of the dose curve; as a rule, active = well fitted curve in the direction sought with a large enough effect; inconclusive = small, poorly fitted or top-dose-only effect, or another doubt; inactive = no such curve, though single readings can be large; an effect the other way counts as inactive or inconclusive.

How the values were obtained:
[1] = molecular target: Cellular tumor antigen p53 (Homo sapiens) (UniProt P04637); assay: Primary qHTS for small molecule compounds that upregulate eGFP-tagged delta133p53alpha (in N-terminal) cells. (AID 2060322); conditions: NCI-H358 eGFP-delta133p53alpha fluorescence, 24 h; activation: hits give high values;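 also: series mostly up to about 56 µM; 0% = DMSO vehicle and 100% = reference activator; nearly all actives have a fitted effect of over 75% in size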
Summary of the method: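 NCI-H358 cells pre-induced 24 h with 10 ng/ml doxycycline to express N-terminal eGFP-delta133p53alpha, then dosed 24 h at 37C without doxycycline; fixed, Hoechst-stained, GFP intensity by laser scanning cytometry, normalized to DMSO (0%) and 57.5 uM 5-azacytidine (100%).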

[2] = molecular target: Cellular tumor antigen p53 (Homo sapiens) (UniProt P04637); assay: Primary qHTS for small molecule compounds that upregulate eGFP-tagged delta133p53alpha (in C-terminal) cells. (AID 2060324);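 also: 0% = DMSO wells and 100% = 57.5 µM 5-azacytidine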
Summary of the method: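 NCI-H358 cells pre-induced 24 h with 100 ng/ml doxycycline to express delta133p53alpha-eGFP, then dosed in doxycycline-free medium for 24 h at 37C. Fixed, Hoechst-stained; GFP intensity by laser scanning cytometry, normalized to DMSO wells.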

[3] = molecular target: Aldehyde dehydrogenase, mitochondrial (Homo sapiens) (UniProt P05091); assay: qHTS for Inhibitors of the Aldehyde Dehydrogenase Family (ALDH2) Validation screens (AID 2061302; active = well fitted inhibition curve with a large enough effect; title and protocol of this record describe different tests;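 also: plate controls were DMSO vehicle for no effect and maximal DPI positive control response for full effect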)
[4] = molecular target: Retinaldehyde dehydrogenase 3 (Homo sapiens) (UniProt P47895); assay: qHTS for Inhibitors of the Aldehyde Dehydrogenase Family (ALDH1A3) Validation screen (AID 2061312); also: % is scaled to controls: 0 for no effect and ±100 for the full control effect; nearly all actives have a fitted effect of over 45% in size
[5] = molecular target: Retinaldehyde dehydrogenase 3 (Homo sapiens) (UniProt P47895); assay: qHTS for Inhibitors of the Aldehyde Dehydrogenase Family (ALDH1A3) Primary screen (AID 2061315);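 also: plate controls were DMSO vehicle for no effect and reference inhibitor for full effect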
[6] = BET inhibitor-based combinations targeting novel dependencies in MECOM-rearranged (r) AML: SET-2 cell line (AID 2202231); conditions: SET-2 AML cells viability, CellTiter-Glo luminescence, 48 h; viability: hits give low values, series mostly up to about 46 µM;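 also: plate controls were DMSO treated cells for no effect and wells without cells for full effect; nearly all actives have a fitted effect of over 35% in size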
Summary of the method: (§1)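 Here, 11-point titrations of each agent were applied to 500 seeded cells and incubated 48 hr; CellTiter-Glo signal, scaled against DMSO and empty wells, was integrated as AUC, then Z-scored within the individual line.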

[7] = BET inhibitor-based combinations targeting novel dependencies in MECOM-rearranged (r) AML: OCI-AML3 cell line (AID 2202232); conditions: Potency: OCI-AML3 viability;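 also: series mostly up to about 46 µM; plate controls were DMSO vehicle wells for no effect and wells without cells for full effect; nearly all actives have a fitted effect of over 35% in size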
Summary of the method: as §1

[8] = BET inhibitor-based combinations targeting novel dependencies in MECOM-rearranged (r) AML: MV-4-11 cell line (AID 2202233);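 also: plate controls were DMSO for no effect and blank wells for full effect; nearly all actives have a fitted effect of over 45% in size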
Summary of the method: (§2)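 Normalized to DMSO and empty-well controls, the luminescence data from CellTiter-Glo after 48 hr drug exposure were fitted across 11 concentrations. Reported metrics are area under the dose-response curve and its Z-transformed form.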

[9] = BET inhibitor-based combinations targeting novel dependencies in MECOM-rearranged (r) AML: HNT-34 cell line (AID 2202234);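 also: plate controls were vehicle wells for no effect and cell-free wells for full effect; nearly all actives have a fitted effect of over 35% in size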
Summary of the method: as §2

[10] = BET inhibitor-based combinations targeting novel dependencies in MECOM-rearranged (r) AML: UCSD-AML1 cell line (AID 2202235);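 also: series mostly up to about 46 µM; plate controls were DMSO vehicle wells for no effect and blank wells for full effect; nearly all actives have a fitted effect of over 40% in size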
Summary of the method: as §2

[11] = BET inhibitor-based combinations targeting novel dependencies in MECOM-rearranged (r) AML: AML-191 cell line (AID 2202236;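 also: plate controls were vehicle wells for no effect and wells without cells for full effect; nearly all actives have a fitted effect of over 35% in size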)
Summary of the method: as §1

[12] = BET inhibitor-based combinations targeting novel dependencies in MECOM-rearranged (r) AML: AML-194 cell line (AID 2202237;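 also: plate controls were vehicle wells for no effect and wells without cells for full effect; nearly all actives have a fitted effect of over 40% in size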)
Summary of the method: as §1

Sequence of Cellular tumor antigen p53 (Homo sapiens) (P04637 whole entry, looked up): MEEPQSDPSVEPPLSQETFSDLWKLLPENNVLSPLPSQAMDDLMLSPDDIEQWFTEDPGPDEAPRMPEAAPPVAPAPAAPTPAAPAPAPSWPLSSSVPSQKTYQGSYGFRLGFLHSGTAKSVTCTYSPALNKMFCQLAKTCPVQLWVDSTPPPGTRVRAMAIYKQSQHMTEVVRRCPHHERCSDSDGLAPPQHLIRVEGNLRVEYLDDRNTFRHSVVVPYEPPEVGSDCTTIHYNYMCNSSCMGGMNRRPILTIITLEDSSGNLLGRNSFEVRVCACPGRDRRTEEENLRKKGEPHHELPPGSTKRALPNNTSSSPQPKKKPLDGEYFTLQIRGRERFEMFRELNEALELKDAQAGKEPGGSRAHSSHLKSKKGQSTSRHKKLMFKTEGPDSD

Nc1nc(Cl)nc2c1ncn2[C@@H]1O[C@H](COP(=O)(O)OP(=O)(O)OP(=O)(O)O)[C@@H](O)[C@H]1O
inactive: activation [1] -39.8% | Potency [2] | Potency [3] | Potency [4]

CCSC(=N)N
inactive: activation [1] -32.7% | Potency [2] | Potency [3] | Potency [4]

CC(C)(C)NCC(O)COc1cccc2[nH]c(=O)[nH]c12 (stereo unspecified)
inactive: activation [1] -2.8% | Potency [2] | Potency [3] | Potency [4]

COC(=O)[C@H](NC(=O)c1cc(-c2ccccc2)nc2ccccc12)c1ccccc1
inactive: activation [1] 6.75% | Potency [2] | Potency [3] | Potency [4]

CC(CCc1ccccc1)NCC(O)c1ccc(O)c(C(N)=O)c1 (stereo unspecified)
inactive: activation [1] 11.5% and 18% | Potency [2] | Potency [3] | Potency [4] | Potency [5]

O=C(O)CN(CCN(CC(=O)O)CC(=O)O)CCN(CC(=O)O)CC(=O)O
inactive: activation [1] -33.2% | Potency [2] | Potency [3] | Potency [4]

CSC(=N)N
inactive: activation [1] 3.81% | Potency [2] | Potency [3] | Potency [4]

CC(C(=O)O)c1ccc(CC2CCCC2=O)cc1 (stereo unspecified)
inactive: activation [1] -10% and 11.7% | Potency [2] | Potency [3] | Potency [4]

CN1C2CCC1CC(OC(=O)c1c[nH]c3ccccc13)C2 (stereo unspecified)
inactive: activation [1] -37.1% | Potency [2] | Potency [3] | Potency [4]

NC(N)=NC(N)=Nc1ccccc1
inactive: activation [1] -1.81% | Potency [2] | Potency [3] | Potency [4]

CCCNCC(O)COc1ccccc1C(=O)CCc1ccccc1 (stereo unspecified)
inactive: activation [1] 15% and -5.02% and 3.52% | Potency [2] | Potency [3] | Potency [4] | viability [6] 84.2%

CC1C(=O)N(C)C(=O)c2nc[nH]c21 (stereo unspecified)
inactive: activation [1] -19.1% | Potency [2] | Potency [3] | Potency [4]

C1COC(NC(C2CC2)C2CC2)=N1
inactive: activation [1] 11% and 4.18% | Potency [2] | Potency [3] | Potency [4] | viability [6] 117% | Potency [7] | Potency [8] | Potency [9] | Potency [10] | Potency [11]

CNCCC(Oc1ccccc1C)c1ccccc1 (stereo unspecified)
inactive: activation [1] -12.7% | Potency [2] | Potency [3] | Potency [4]

O=S(=O)(c1cccc2c(Cl)cccc12)N1CCCNCC1
inactive: activation [1] -18.2% | Potency [2] | Potency [3] | Potency [4]

CC(CCc1ccc(O)cc1)NCCc1ccc(O)c(O)c1 (stereo unspecified)
inactive: activation [1] 23.7% and -15.1% and -3.75% | Potency [2] | Potency [3] | Potency [4]

N[C@H](C(=O)O)[C@H]1C[C@@H]1C(=O)O
inactive: activation [1] 6.82% | Potency [2] | Potency [3] | Potency [4]

CCN(CC)CCNC(=O)c1ccc(NC(C)=O)cc1
inactive: activation [1] 18.6% and -9.2% | Potency [2] | Potency [3] | Potency [4]

NC(=O)c1cccc(N)c1
inactive: activation [1] 7.85% | Potency [2] | Potency [3] | Potency [4] | viability [6] 120% | Potency [7] | Potency [8] | Potency [9] | Potency [10] | Potency [11] | Potency [12]

CCCNC(C)C(=O)Nc1ccccc1C (stereo unspecified)
inactive: activation [1] -9.21% and 30.8% | Potency [2] | Potency [3] | Potency [4]

CC1CC2C3CCC4=CC(=O)C=C[C@]4(C)[C@@]3(F)[C@@H](O)C[C@]2(C)[C@@]1(O)C(=O)CO (stereo partly specified)
inactive: activation [1] -4.86% and -24.4% | Potency [2] | Potency [3] | Potency [4]

NCC(O)(CS(=O)(=O)O)c1ccc(Cl)cc1 (stereo unspecified)
inactive: activation [1] -28.8% | Potency [2] | Potency [3] | Potency [4]

NC(=O)CC[C@H](N)C(=O)O
inactive: activation [1] 18.7% | Potency [2] | Potency [3] | Potency [4]

O=C(CCSCc1ccco1)NNC(=O)N1Cc2ccccc2Oc2ccc(Cl)cc21
inactive: activation [1] 22% | Potency [2] | Potency [3] | Potency [4]

CC(C)NCC(O)COc1ccc(CC(N)=O)cc1 (stereo unspecified)
inactive: activation [1] -17.7% | Potency [2] | Potency [3] | Potency [4]

Nc1ccc(N2C(=O)c3ccccc3C2=O)c(Cl)c1
inactive: activation [1] -1.82% | Potency [2] | Potency [3] | Potency [4]

Cc1cc(NC(=O)Nc2ccc3c(ccn3C)c2)sn1
inactive: activation [1] 51% | Potency [2] | Potency [3] | Potency [4]

NC1C=CC=C(C(=O)O)C1 (stereo unspecified)
inactive: activation [1] -22% | Potency [2] | Potency [3] | Potency [4]

CC1CNCCN1S(=O)(=O)c1cccc2cnccc12 (stereo unspecified)
inactive: activation [1] -28.4% | Potency [2] | Potency [3] | Potency [4]
